# Test results from PMC7819943, “Rice protein-binding microarrays: a tool to detect cis-acting elements near promoter regions in rice”.
# Whole data set: some 35,000 sequences, median “fluorescence intensity (a.u.)” near 10,000, cut for the highest 2% near 52,000. This excerpt belongs to a sample that is enriched for the highest values.
# Biological target: T1, OsWOX13 (Oryza sativa, UniProt Q5QMM3 1-267)
# T1 sequence: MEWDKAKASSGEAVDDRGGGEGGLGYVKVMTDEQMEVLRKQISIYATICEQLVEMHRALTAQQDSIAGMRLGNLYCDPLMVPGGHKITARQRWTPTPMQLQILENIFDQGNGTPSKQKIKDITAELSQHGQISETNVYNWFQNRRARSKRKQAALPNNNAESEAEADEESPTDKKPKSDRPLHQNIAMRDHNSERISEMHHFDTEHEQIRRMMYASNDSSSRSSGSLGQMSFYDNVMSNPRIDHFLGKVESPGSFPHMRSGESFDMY
# Experiment: protein-binding microarray (RPBM); PBS, 2% BSA, 51.3 ng/ul salmon testes DNA, 50 uM zinc acetate, 200 nM TF, 25 C, 1 h; high values mean tight binding
# Conditions: protein: recombinant; tags: N-terminal polyhistidine and DsRed monomer fusion (pET32a); label: CyDye5-dUTP incorporated in the synthesized complementary strand; 3' TTTTT single-stranded linker to array surface; dsDNA, one strand shown
# Method in brief: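 For the binding signal, per-feature fluorescence intensity was read in arbitrary units on an Axon 4000B scanner. Before scanning, a 2% BSA-blocked custom Agilent array made double-stranded with Cy5-dUTP was washed after 1 h at 25 °C with 200 nM protein and 50 µM zinc acetate. The proteins were Ni–NTA-purified transcription factors with N-terminal polyhistidine and DsRed fusions, expressed in E. coli BL21-CodonPlus.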
row,Sequence,binding signal
1,ATCAAATCAATAATTGAATATATTTTCATAATAAATTTGTCGGAGTCACCTAGTGCAG,29400 fluorescence intensity (a.u.)
2,AAATGTGATTTTGTAATTTCCCCTTTGAATTTTCATCAAACGGAGTCACCTAGTGCAG,8970 fluorescence intensity (a.u.)
3,ACTTCTATAATATATGTAAATTACCTTTTGGCTTTGCTGACGGAGTCACCTAGTGCAG,4500 fluorescence intensity (a.u.)
4,TCCAAAATCAATCAATTAAAACCCATAGTTATTGTTGACTCGGAGTCACCTAGTGCAG,53500 fluorescence intensity (a.u.)
5,TACATACAAGTTACAGTGTAATTACACTACGATTGTACTACGGAGTCACCTAGTGCAG,3630 fluorescence intensity (a.u.)
6,GAGTAAATTGCACACGGATGCAATCAATTGACCTGTGCTGCGGAGTCACCTAGTGCAG,20000 fluorescence intensity (a.u.)
7,AATTAATCATGCGTTAATGGACCGTTCCGTTTTCCGTGTTCGGAGTCACCTAGTGCAG,20900 fluorescence intensity (a.u.)
8,GGAATTAATTAATGAATCACGTAGGCTACCTGGGTTGAAGCGGAGTCACCTAGTGCAG,45800 fluorescence intensity (a.u.)
9,TTAGATAGATTAATATGTGATAGATCTTCACAAACAGACACGGAGTCACCTAGTGCAG,54900 fluorescence intensity (a.u.)
10,TGGAATTGATTATGATGCTGTTTCCTTCATGGGAGCTCTACGGAGTCACCTAGTGCAG,31900 fluorescence intensity (a.u.)
11,TAGATAAATTACCCTAAAATCCTGTAAAACTTCTGCATTTCGGAGTCACCTAGTGCAG,3350 fluorescence intensity (a.u.)
12,TAACTAATTATGTACTAACAAATTAGCTAGTCTACCATGCCGGAGTCACCTAGTGCAG,56600 fluorescence intensity (a.u.)
13,ATTTATTAATATTAATATTATTGTGGGAAATTTTAGAATGCGGAGTCACCTAGTGCAG,3460 fluorescence intensity (a.u.)
14,AAATGATTTGATCTAAATTGATAAGTTACTGAGGAGTGCGCGGAGTCACCTAGTGCAG,64800 fluorescence intensity (a.u.)
15,GGATTTGATCGATTGGATTTCGATTTGGCCCGCGATTTGGCGGAGTCACCTAGTGCAG,4010 fluorescence intensity (a.u.)
16,TGCTAGAATGATTTACGTTATGAAACTGAGGGAGTACATCCGGAGTCACCTAGTGCAG,5380 fluorescence intensity (a.u.)
17,AAACTAAATTTAGACAGGAGTTCAGGTGATGAGTCAATGGCGGAGTCACCTAGTGCAG,36800 fluorescence intensity (a.u.)
18,TTTAATTGATAAATATTATCAATTATTAAACAGATAAGCGCGGAGTCACCTAGTGCAG,62800 fluorescence intensity (a.u.)
19,TAAGCCTAATTAATTTGTCATTAGCAAATGTTTACTATAGCGGAGTCACCTAGTGCAG,30300 fluorescence intensity (a.u.)
20,GGGAGTAATTGAATATGCCTTTTGGGCTGCCATCTGCCCACGGAGTCACCTAGTGCAG,26800 fluorescence intensity (a.u.)
21,ATGGATTAATTAGGCTCAAAAGATTTGTCTCACTATTTCCCGGAGTCACCTAGTGCAG,13500 fluorescence intensity (a.u.)
22,TATTAATTAATTAACCTTAATTAATAAACAGGCAAAAGAACGGAGTCACCTAGTGCAG,40700 fluorescence intensity (a.u.)

row,Sequence,binding signal
1,TCACTGTTATTTAATTATATATATATATATATATTCATGCCGGAGTCACCTAGTGCAG,8880 fluorescence intensity (a.u.)
2,ATCAATCACTACTGCATATTACTATAATCTCCTCTATACTCGGAGTCACCTAGTGCAG,5200 fluorescence intensity (a.u.)
3,CTTTGTAATTGGAGTCAATCAAATTGAATGATTTCCCTTTCGGAGTCACCTAGTGCAG,58900 fluorescence intensity (a.u.)
4,TATGATTGGCATGGCCTGAATGGATGGATGAATTTTGGATCGGAGTCACCTAGTGCAG,58500 fluorescence intensity (a.u.)
5,ATCAATTCAAATTTAAATTTTGATGAAACTCTTCGAAATCCGGAGTCACCTAGTGCAG,14400 fluorescence intensity (a.u.)
6,CTCACATGTTAATTACCATCAATGTATTTTACTCTTTTAACGGAGTCACCTAGTGCAG,16700 fluorescence intensity (a.u.)
7,TTGTGAAATGTTGATGAGGCTGATTGAGCGAGAAGCAGTGCGGAGTCACCTAGTGCAG,20000 fluorescence intensity (a.u.)
8,TTTGTTGATTTGTTTTGGTTGGATTGATCTGTCGCTTATACGGAGTCACCTAGTGCAG,25500 fluorescence intensity (a.u.)
9,TTAGATAAAATTAATTTGTCTTGCTTTTGTAGGCTGCAGACGGAGTCACCTAGTGCAG,27700 fluorescence intensity (a.u.)
10,CCGGGTGATTGGCATGAATCTGAATGGCTGAATCCTGATGCGGAGTCACCTAGTGCAG,53400 fluorescence intensity (a.u.)
11,TTAATTTGTTGTGATTAACGTGGCATGCATGACACTAAAGCGGAGTCACCTAGTGCAG,26900 fluorescence intensity (a.u.)
12,GTAGACTGATCACAATCTTTATTAGAATCGTTTAAGACACCGGAGTCACCTAGTGCAG,6090 fluorescence intensity (a.u.)
13,ACTGTAATTTTAATTATATTATTGTTACACTATAATTGCACGGAGTCACCTAGTGCAG,41800 fluorescence intensity (a.u.)
14,CTAAACACGTCCTATCATGTCACGTAGATAATATGACACGCGGAGTCACCTAGTGCAG,4110 fluorescence intensity (a.u.)
15,AGGTGTTGATTTTGGGTGGCGGGCCCAATCGGATAGGCCACGGAGTCACCTAGTGCAG,3770 fluorescence intensity (a.u.)
16,ACGGGGTTGCGGTAATTTTAATTGGGCCGAAATGTGATTCCGGAGTCACCTAGTGCAG,4130 fluorescence intensity (a.u.)
17,GAAATTAATAACAAATTAAAACCAGAGCCAGCTGACTGCTCGGAGTCACCTAGTGCAG,21700 fluorescence intensity (a.u.)
18,TGTTATAATAGTGTAGATTGATCGATATAATTGTATATGACGGAGTCACCTAGTGCAG,3170 fluorescence intensity (a.u.)
19,ATAAATTGATGCCCAATTTTCGAAGATGCTCATAGGGGTGCGGAGTCACCTAGTGCAG,52500 fluorescence intensity (a.u.)
20,GATTCAATGATGGATTTAATAAAACTAATTTGGTATTGCTCGGAGTCACCTAGTGCAG,18700 fluorescence intensity (a.u.)
21,TCTCTTACTCTTGTTGATTGACACCGGTCATCAGTAGTTCCGGAGTCACCTAGTGCAG,43200 fluorescence intensity (a.u.)
22,ATATATATATATATATATATACATACATATACACACACACCGGAGTCACCTAGTGCAG,7300 fluorescence intensity (a.u.)
